Test systems include NCI-H23 lung; NCI-H226 lung; NCI-H322M lung; HOP-62 NSCLC; NCI-H460 lung; HOP-92 NSCLC; NCI-H522 lung; A549/ATCC NSCLC; 786-0 renal; COLO 205 colon; DU-145 prostate; K-562 leukemia; MALME-3M melanoma; MDA-MB-231 breast; RXF 393 renal; SF-268 CNS; SF-295 CNS; SF-539 CNS; UACC-257 melanoma; M14 melanoma.
What all share (experiment): NCI-60 one-dose screen, 48 h (100 = growth as untreated, 0 = no growth, -100 = all killed)
Common to all, as to conditions: 10 µM unless noted

About 83,000 compounds went through this panel and 20% of them were active in at least one assay; those are over-represented in the sample as a whole.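 Single-concentration screen, 48 h exposure, 96-well plates. Endpoint: percent growth. Below 10 = active.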 A number with no mark means an inactive call. Active and inactive are the calls of the source.

On to `CC/C(=C(/c1ccc(Cl)cc1)c1ccc(OCCN(CC)CC)cc1)c1ccc(OC)cc1`, for which the growth with NCI-H23 lung is 48.7%; in the test on NCI-H226 lung, 80.5%; in the test on NCI-H322M lung, 66.9%; with HOP-62 NSCLC, 89.2%; with NCI-H460 lung, 16.6%; in the test with HOP-92 NSCLC, 51.7%. Besides, the growth with NCI-H522 lung was 66.6%; in the test with A549/ATCC NSCLC, 48.8%; with 786-0 renal it was 49.5%; in the test with COLO 205 colon it was 22.2%; in the test with DU-145 prostate, 74.4%; in the test on K-562 leukemia, -18% (active). Moreover, the growth in the test with MALME-3M melanoma is 68.2%; in the test on MDA-MB-231 breast, 71.8%; in the test with RXF 393 renal it was 45%; in the test with SF-268 CNS it was 79.3%; in the test on SF-295 CNS it was 36.9%; in the test with SF-539 CNS it was 62.3%. Also, the values for the growth in the test on UACC-257 melanoma and in the test with M14 melanoma were 64.9% and 34.5%, respectively.
With `COC(=O)CCc1c(/C=C2\N=C(c3ccc[nH]3)C=C2OC)[nH]c(C)c1C(=O)OCc1ccccc1`, the growth in the test on NCI-H23 lung is 20.4%; in the test on NCI-H226 lung it was 19.6%; in the test with NCI-H322M lung, 55.9%; in the test with HOP-62 NSCLC, -3.97% (active); in the test on NCI-H460 lung, 12.4%; in the test on HOP-92 NSCLC it was -9.37% (active). The growth with NCI-H522 lung was -20.3% (active); in the test on A549/ATCC NSCLC, 11.9%; in the test on 786-0 renal it was -26.2% (active); with COLO 205 colon, 4.96% (active); with DU-145 prostate it was 29.9%; with K-562 leukemia it was 6.23% (active). The growth was -5.75% (active) in the test with MALME-3M melanoma; -12.6% (active) with MDA-MB-231 breast; -15.9% (active) with RXF 393 renal; 21.4% with SF-268 CNS; -30.4% (active) in the test with SF-295 CNS; -16.9% (active) with SF-539 CNS. In addition, the growth with UACC-257 melanoma was 9.69% (active); in the test with M14 melanoma it was -24.7% (active).
For the compound `CNc1nc2ncc(-c3c(C)noc3C)cc2n1Cc1ccccc1`, the growth is 55.5% in the test with NCI-H23 lung; 56.6% in the test on NCI-H226 lung; 67.1% in the test on NCI-H322M lung; 41.4% in the test with HOP-62 NSCLC; 64.9% in the test with NCI-H460 lung; 7.09% (active) in the test on HOP-92 NSCLC. Further, the growth in the test on NCI-H522 lung was 57.1%; in the test on A549/ATCC NSCLC, 54.4%; in the test with 786-0 renal, 43.3%; in the test on COLO 205 colon, 29.8%; with DU-145 prostate, 79.4%; with K-562 leukemia, 49.3%. Besides, the growth is 45.4% in the test on MALME-3M melanoma; 50.3% with MDA-MB-231 breast; 54.1% in the test on RXF 393 renal; 80.7% in the test on SF-268 CNS; 57.4% with SF-295 CNS; 41% in the test with SF-539 CNS. The growth in the test with UACC-257 melanoma is 42.3%; in the test on M14 melanoma, 31.5%.
For the compound `COc1cc(C2CC(c3cccc(Nc4ccncc4)c3)=Nc3c(N)ncnc3N2)cc(OC)c1OC` (stereo not given), the growth with NCI-H23 lung was 95.5%; in the test on NCI-H226 lung, 89%; in the test with NCI-H322M lung it was 92.2%; in the test on HOP-62 NSCLC it was 86.7%; with NCI-H460 lung, 95.9%; with HOP-92 NSCLC, 76%. For the same compound, the growth was 82.1% with NCI-H522 lung; 84% with A549/ATCC NSCLC; 95.9% in the test on 786-0 renal; 96.6% with COLO 205 colon; 88.3% in the test on DU-145 prostate; 29.3% in the test on K-562 leukemia. In addition, the growth in the test with MALME-3M melanoma is 83.7%; in the test with MDA-MB-231 breast, 91%; with RXF 393 renal, 94.2%; in the test with SF-268 CNS, 79%; in the test with SF-295 CNS it was 95.5%; with SF-539 CNS, 94.8%. Further, the growth with UACC-257 melanoma is 88.2%; in the test on M14 melanoma it was 90.7%.
For `COc1ccc(C2=NN3C(C2)c2cc(Br)ccc2OC3c2ccncc2)cc1` (stereo not given), the growth with NCI-H23 lung is 81.8%; in the test with NCI-H226 lung, 92.7%; in the test with NCI-H322M lung, 76.4%; in the test with HOP-62 NSCLC, 79.9%; in the test on NCI-H460 lung it was 59.4%; in the test on HOP-92 NSCLC, 82.7%. The growth with NCI-H522 lung was 60%; in the test on A549/ATCC NSCLC, 71.7%; in the test on 786-0 renal it was 92.6%; with COLO 205 colon, 110%; in the test on DU-145 prostate, 96.4%; with K-562 leukemia, 74.8%. The growth is 94% with MALME-3M melanoma; 85% with MDA-MB-231 breast; 95.4% in the test on RXF 393 renal; 66.2% in the test on SF-268 CNS; 86.5% in the test with SF-295 CNS; 86.2% in the test with SF-539 CNS. Besides, the growth is 86.2% in the test with UACC-257 melanoma and 86.8% in the test with M14 melanoma.
As to `COc1cc2c(c(OC)c1OC)CCC(c1cccc(C(=O)Nc3ccc([N+](=O)[O-])cc3)c1)O2` (stereo not given), the growth in the test with NCI-H23 lung is 47.2%; in the test with NCI-H226 lung it was 48.3%; with NCI-H322M lung, 68.3%; in the test on HOP-62 NSCLC, 76.7%; with NCI-H460 lung it was 58.8%; in the test with HOP-92 NSCLC, 42.6%. Also, the growth in the test with NCI-H522 lung was 49.6%; in the test with A549/ATCC NSCLC, 55.2%; in the test on 786-0 renal it was 70.1%; in the test on COLO 205 colon, 73.2%; with DU-145 prostate, 57%; in the test with K-562 leukemia it was 21.8%. In addition, the growth in the test on MALME-3M melanoma is 68.3%; in the test with MDA-MB-231 breast it was 37.1%; with RXF 393 renal, 69.8%; in the test on SF-268 CNS, 59.3%; with SF-295 CNS it was 39.8%; with SF-539 CNS, 76.2%. The growth in the test on UACC-257 melanoma is 50.9%; with M14 melanoma, 30.7%.
Turning to `C#Cc1ccc(NC(=O)Cc2ccc(/C=C/C(=O)c3nccn3C)cc2)cc1`, the growth was 40.4% with NCI-H23 lung; 90.6% in the test on NCI-H226 lung; 57.6% in the test on NCI-H322M lung; 48.3% in the test on HOP-62 NSCLC; 22.6% in the test with NCI-H460 lung; 96.5% in the test with HOP-92 NSCLC. The growth in the test on NCI-H522 lung was 68.1%; in the test with A549/ATCC NSCLC, 74.6%; in the test with 786-0 renal, 30%; with COLO 205 colon it was 66%; in the test with DU-145 prostate it was 12.6%; with K-562 leukemia, 18.2%. The growth in the test on MALME-3M melanoma is 95.7%; in the test on MDA-MB-231 breast it was 54.4%; in the test on RXF 393 renal it was 21.8%; with SF-268 CNS, 38%; with SF-295 CNS, 77%; in the test with SF-539 CNS, 26.3%. Further, the results for the growth in the test with UACC-257 melanoma and with M14 melanoma were 103% and 98.6%, respectively.

The record behind these values is PubChem BioAssay (NCI).
